In PubChem BioAssay (NCI):
About 83,000 compounds went through this panel and 20% of them were active in at least one assay; those are over-represented in the sample as a whole.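 Results are percent growth after 48 hours of single-concentration exposure. 100 means growth as in untreated cells, lower positive values show inhibition; negative values down to -100 show cell death.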 Unmarked numbers belong to inactive results. The source made the active and inactive calls. Rule for the calls: active = growth percent below 10; inactive = the rest.

What was measured:
Test in all cases: NCI-60 one-dose screen, 48 h (100 = growth as untreated, 0 = no growth, -100 = all killed)
Conditions in all cases: 10 µM unless noted
SK-MEL-2 melanoma = system: SK-MEL-2 melanoma
EKVX NSCLC = system: EKVX NSCLC
SN12C renal = system: SN12C renal
UO-31 renal = system: UO-31 renal
TK-10 renal = system: TK-10 renal
ACHN renal = system: ACHN renal
CAKI-1 renal = system: CAKI-1 renal
A498 renal = system: A498 renal
CCRF-CEM leukemia = system: CCRF-CEM leukemia
MOLT-4 leukemia = system: MOLT-4 leukemia
SR leukemia = system: SR leukemia
RPMI-8226 leukemia = system: RPMI-8226 leukemia
OVCAR-8 ovarian = system: OVCAR-8 ovarian
OVCAR-5 ovarian = system: OVCAR-5 ovarian
OVCAR-4 ovarian = system: OVCAR-4 ovarian
SK-OV-3 ovarian = system: SK-OV-3 ovarian
IGROV1 ovarian = system: IGROV1 ovarian
OVCAR-3 ovarian = system: OVCAR-3 ovarian
HS 578T breast = system: HS 578T breast
NCI/ADR-RES ovarian = system: NCI/ADR-RES ovarian

Row | Structure (SMILES) | growth (SK-MEL-2 melanoma) | growth (EKVX NSCLC) | growth (SN12C renal) | growth (UO-31 renal) | growth (TK-10 renal) | growth (ACHN renal) | growth (CAKI-1 renal) | growth (A498 renal) | growth (CCRF-CEM leukemia) | growth (MOLT-4 leukemia) | growth (SR leukemia) | growth (RPMI-8226 leukemia) | growth (OVCAR-8 ovarian) | growth (OVCAR-5 ovarian) | growth (OVCAR-4 ovarian) | growth (SK-OV-3 ovarian) | growth (IGROV1 ovarian) | growth (OVCAR-3 ovarian) | growth (HS 578T breast) | growth (NCI/ADR-RES ovarian)
1 | CC1=C(CCC(C)NCc2ccc(OCCCN3CCCCC3)cc2)C(C)(C)CCC1 (stereo not given) | -82.1% (active) | -39.1% (active) | -60.7% (active) | -95.5% (active) | -94.3% (active) | -83.6% (active) | -55.7% (active) | -71.5% (active) | -39.6% (active) | -41.7% (active) | -43.4% (active) | -39.6% (active) | -45.4% (active) | -49.8% (active) | -4.46% (active) | -74.1% (active) | -36.6% (active) | -70.4% (active) | -52.9% (active) | -40.5% (active)
2 | Cc1ccc(S(=O)(=O)N2CCC(=O)c3ccccc32)cc1 | 56.9% | 102% | 81.2% | 71.1% | 89.1% | 90.7% | 91.9% | 83.2% | 66.3% | 64.1% | 39.1% | 106% | 103% | 91% | 99.3% | 62.2% | 85.2% | 63.4% | 71.7% | 72.6%
3 | Cc1ccc(-c2nc(/C=C3/C(=O)Nc4ccc(F)cc43)c3ccccn23)cc1 | 31.9% | 87.2% | 88.2% | 70.2% | 89.2% | -3.57% (active) | 60.5% | 97.7% | 77.4% | 77.7% | 58% | 89.7% | 69.6% | 69.2% | 63.4% | 98% | 55% | 110% | 99.2% | 85.3%
4 | Nc1[nH]n2cc(-c3ccc(F)cc3)nc2c1N=Nc1ccc(S(N)(=O)=O)cc1 | 70.1% | 108% | 68.9% | 58.3% | 83.8% | 52.3% | 47.4% | 40.1% | 66.6% | 85.8% | 66.5% | 73.2% | 79% | 90.7% | 80.9% | 73.9% | 61.9% | 78.7% | 66.8% | 105%
5 | C=C(CNCCc1ccc(O)cc1)[C@@H]1CC[C@]2(CO)CC[C@]3(C)[C@H](CC[C@@H]4[C@@]5(C)CCC(=O)C(C)(C)[C@@H]5CC[C@]43C)[C@@H]12 | 37.5% | 80% | 24.5% | 27.1% | 67.4% | 12.6% | 58.2% | 84.1% | -9.98% (active) | 1.2% (active) | -24.9% (active) | -12.2% (active) | -70.3% (active) | 90% | 58.1% | 92.4% | 30.9% | 39.7% | 51.9% | 33%
6 | COc1cc(NC(=O)c2cncnc2Nc2ccc3c(ccn3Cc3ccccn3)c2)cc(OC)c1 | 45% | 68.4% | 56.2% | 46% | 73.3% | 66.5% | 44.2% | -12.5% (active) | 22.3% | 24.9% | 12.9% | 43.5% | 65.8% | 76.6% | 78.4% | 57.9% | 45.4% | 9.55% (active) | 35.2% | 35%
7 | Clc1ccc(-c2cc(-c3ccccc3)nc(NCCNc3ccnc4cc(Cl)ccc34)n2)cc1 | 78.8% | 88.4% | -48% (active) | 36.4% | 106% | 10.1% | 5.52% (active) | 53.3% | -2.14% (active) | -1.52% (active) | 29.2% | -25.3% (active) | -55.9% (active) | 48.9% | -69.4% (active) | 100% | -61.3% (active) | -90.6% (active) | -17.5% (active) | -63.4% (active)
8 | CCCCCCCCCCCCCCCCCCOc1ccccc1CC(=O)NCC[N+]1(C)CCCCC1 | 64.5% | 89.1% | 33% | 76.2% | 42.1% | 93.6% | 79.3% | 66% | 17.1% | 9.62% (active) | 26.3% | 50.9% | 57.1% | 30% | 40.3% | 77% | -8.66% (active) | 46.5% | 61.8% | 104%
9 | CCNC(=O)Oc1ccc(/C(=C(/C)Cc2ccc(OC)cc2)c2ccc(OCCN3CCCCC3)cc2)cc1 | 92.3% | 79.8% | 71.4% | 50.5% | 82.6% | 94.8% | 90% | 90.8% | 36.5% | 31.4% | -32% (active) | 22.5% | 81.8% | 89.6% | 75.1% | 90.7% | 77.7% | 74.6% | 64.5% | 85.1%
10 | O=C(Nc1ncc(Cc2ccccc2)s1)c1ccc2c(c1)OCCCO2 | 30.6% | 36.7% | 40.4% | 48.1% | 55.9% | 34% | 25.3% | -2.27% (active) | 16.2% | 21.4% | 7.17% (active) | 14.3% | 44.9% | 47.6% | 52.3% | 55.2% | 41.1% | -10.5% (active) | 49.7% | 9.35% (active)
11 | COc1ccc2c(c1)c(-c1nc(-c3c[nH]c4ncccc34)cs1)cn2CCCN1CCOCC1 | 11.4% | 57.8% | 52.7% | 11.9% | 51.5% | 14.5% | 28.8% | 27.8% | 13.1% | -1.04% (active) | 6.64% (active) | 0.661% (active) | 25.3% | 68.1% | 41.5% | 51.8% | 22.9% | 44% | 2.12% (active) | 43.4%
12 | COc1cc(OC)c(/C=C/C(=O)c2c(O)cc(OC)c(C3CCN(C)CC3)c2OC)c(OC)c1 | -57.8% (active) | 22.9% | 4.89% (active) | -76.2% (active) | -82.5% (active) | -98.3% (active) | -62.8% (active) | 17.8% | -19.3% (active) | -34.4% (active) | -22.2% (active) | -45.3% (active) | 1.17% (active) | -29.8% (active) | 19.3% | -79.7% (active) | 29.1% | -51.1% (active) | -46.2% (active) | -19.3% (active)
13 | CCN(CC)c1ccc(/C=N/NC(=O)Cc2ccc(Nc3ccnc(C(F)(F)F)c3)cc2)c(O)c1 | 56.1% | 10.5% | 40.3% | 20.3% | 35.4% | 19.4% | -20.8% (active) | 22% | 9.9% (active) | 10.4% | 19.7% | 25.8% | 28.8% | 48.2% | 20.9% | 28% | 25.1% | 32.4% | 37.7% | 18.3%
14 | CCc1ccc(CCC(=O)Nc2ncc(Cc3ccccc3)s2)o1 | 44.4% | 36.1% | 42.3% | 40.3% | 63.1% | 44.4% | 33.3% | 22.9% | 19% | 22.2% | 22.6% | 29.4% | 28.4% | 38.9% | 61.5% | 34.4% | 35.6% | -11.2% (active) | 9.99% (active) | 12.7%
15 | C=C1C(=O)O[C@H]2[C@H]1CC/C(COC(=O)/C=C\C(=O)NCc1ccc(Cn3c(=O)sn(CCCCC)c3=O)cc1)=C\CC[C@@]1(C)O[C@@H]21 | 87.6% | 98% | 71% | 60.7% | 57.4% | 46.9% | 66.6% | 100% | 4.56% (active) | 18% | 59.7% | 8.85% (active) | 84.5% | 89% | 84.6% | 111% | 58% | 36% | 98.2% | 98.8%
